Test results: PubChem BioAssay AID624330 (Southern Research Specialized Biocontainment Screening …, 2012)
Among all 340,000 compounds or so, about 2,100 (0.62%) were called active.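 The calls were made as follows: active = first-screen hits whose inhibition reached a set limit at any dose in the follow-up dose series; inconclusive = inhibition above the set first-screen limit but never retested; inactive = the rest.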 A selection follows. Entries with a potency or affinity are not part of this list.

The compounds below were run against Rac GTPase-activating protein 1 (Homo sapiens) (UniProt Q9H0H5) (assay: MgcRacGAP GTPase-activating activity inhibitors, confirmation, biochemical, ADP Hunter fluorescence, primary and confirmatory (AID 624330;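 also: fluorescence reports GDP produced by GAP-driven GTP hydrolysis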)). Details: MgcRacGAP-stimulated Rac1 GTP hydrolysis, at 30 µM, active compounds read high, GST-tagged Rac1 F28L mutant substrate.
Sequence of Rac GTPase-activating protein 1 (Homo sapiens) (Q9H0H5 whole entry, looked up): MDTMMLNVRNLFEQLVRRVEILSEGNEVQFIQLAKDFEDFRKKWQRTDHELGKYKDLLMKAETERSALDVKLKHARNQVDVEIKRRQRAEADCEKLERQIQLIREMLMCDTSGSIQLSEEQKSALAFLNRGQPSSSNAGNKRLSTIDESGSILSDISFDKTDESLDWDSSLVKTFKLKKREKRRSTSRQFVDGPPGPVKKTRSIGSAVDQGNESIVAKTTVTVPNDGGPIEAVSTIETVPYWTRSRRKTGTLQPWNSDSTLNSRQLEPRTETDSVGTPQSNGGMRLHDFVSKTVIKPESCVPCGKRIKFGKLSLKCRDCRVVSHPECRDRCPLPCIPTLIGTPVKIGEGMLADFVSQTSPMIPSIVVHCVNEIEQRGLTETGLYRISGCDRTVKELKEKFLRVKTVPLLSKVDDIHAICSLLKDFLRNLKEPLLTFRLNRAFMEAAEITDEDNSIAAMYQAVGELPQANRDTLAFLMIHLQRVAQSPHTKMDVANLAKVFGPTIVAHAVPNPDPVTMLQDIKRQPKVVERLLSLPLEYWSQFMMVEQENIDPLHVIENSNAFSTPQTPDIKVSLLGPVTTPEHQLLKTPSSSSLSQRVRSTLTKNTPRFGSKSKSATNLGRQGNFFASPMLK

inhibition, inactive:
O=C(NCc1ccccc1)C1=C[C@H](c2csc3ccccc23)C[C@H](OCCCCO)O1 5.83%, Cc1nonc1C(=O)N/N=C/c1cccc(O)c1 5.55%, COc1cc(/C=N/NC(=O)c2c(C)nnn2-c2nonc2N)ccc1O 21.5%, COc1cc(/C=N/NC(=O)c2nnn(-c3nonc3N)c2C(C)C)ccc1OCc1ccccc1 12.2%, Cc1nonc1C(=O)N/N=C/c1ccc([N+](=O)[O-])o1 6.74%, Cc1nonc1C(=O)N/N=C/c1ccncc1 4.44%, Cc1nnn(-c2nonc2N)c1C(=O)N/N=C/c1ccccc1O 5.56%, Cc1nonc1C(=O)N/N=C/c1ccccc1 7.47%, COc1cccc(/C=N/NC(=O)c2nnn(-c3nonc3N)c2C(C)C)c1 2.84%, Cc1cc(NC(=O)COC(=O)c2cc([N+](=O)[O-])ccc2N2CCOCC2)ccc1Br -0.1%, O=C(COc1ccccc1F)NC12CC3CC(CC(C3)C1)C2 9.07%, CCN(CC(=O)Nc1c(F)cccc1F)C(=O)c1ccc(=O)n(C)n1 7.24%, CN(C)CCNC(=O)C(=O)NCC1OCCCN1S(=O)(=O)c1cccs1 (stereo unspecified) 5.17%, CCN(CC)CCN(CC(=O)Nc1c(C)cc(C)cc1C)C(=O)c1ccccc1 14.8%, CCN(CC)C(=O)CSc1nc2ncc(Br)cc2[nH]1 1.23%, CCCCN(C)C(=O)c1ccc2c(c1)N(CC)C(=O)c1ccccc1S2=O (stereo unspecified) 7.28%, COc1ccc(/C=N/NC(=O)c2nonc2N)cc1OC 11.7%, Cc1nonc1C(=O)N/N=C/c1cc2c(cc1Br)OCO2 -12.5%, COc1ccc(/C=N/NC(=O)c2nonc2C)cc1 17.8%, O=C(N/N=C/c1ccc(O)cc1O)C(=O)N/N=C/c1ccc(O)cc1O 16.7%, COc1ccnc(N=CNOCc2ccc(Cl)cc2)c1C#N 13.5%, COc1ccc(NS(=O)(=O)c2c(C)[nH]c(=O)[nH]c2=O)cc1OC 8.91%, Cc1cccc(N(C)S(=O)(=O)c2ccc3[nH]cc(C(=O)N4CCOCC4)c(=O)c3c2)c1 -3.07%, CCOC(=O)Cc1nnc(NCc2ccccc2)c2ccccc12 6.91%, Cc1cccc(N(CC(=O)NCC2CCCO2)C(=O)CCC(=O)Nc2cc(C)on2)c1 (stereo unspecified) 4.72%, COc1cccc(CNc2ccc3c(c2)nc(C)n3C)c1OC 30.5%, Cn1cnc2cc(NCc3ccccc3Cl)ccc21 26.5%, CC(C)(C)n1cnc2cc(NCc3ccccc3O)ccc21 13.7%, COc1cccc(CNc2ccc3c(c2)ncn3C(C)C)c1OC 24.5%, Cc1noc(C)c1NC(=O)Nc1cccc2c1O[C@@H](CN(C)Cc1ccc3c(c1)OCO3)[C@@H](C)CN([C@H](C)CO)C2=O 4.09%, CCN1CCCC1CNC(=O)c1ccc(Sc2ccccc2Cl)c([N+](=O)[O-])c1 (stereo unspecified) 4.96%, Cc1ccc2c(CN3CCOCC3)cc(=O)oc2c1C 3.73%, Cc1cc(=O)oc2c(CN3CCCC3)c(O)ccc12 6.69%, Cc1c(O)ccc2c(CN3CCOCC3)cc(=O)oc12 17.9%, Cc1cc(=O)oc2c(CN3CCCCC3)c(O)ccc12 2.34%, CC1CCN(CC(O)COc2cccc(F)c2)CC1 (stereo unspecified) 2.16%, NC(=O)c1ccc(NC(=O)CN2CCN(C(=O)c3ccco3)CC2)cc1 13.6%, CSc1cccc(CN2CCCC(CNC(=O)c3ccco3)C2)c1 (stereo unspecified) 8.31%, Cc1c(NC(=O)Nc2ccc(Cl)c(Cl)c2)sc(=S)n1C -8.84%, N#C/C(=C/c1cc(Cl)c(O)c(Cl)c1)C(=O)N1CCCCC1 10.9%, N#C/C(=C\c1cccc(O)c1)C(=O)N1CCCCC1 11.3%, O=C(O)c1c2c(nc3ccccc13)/C(=C/c1ccc(OC(F)F)cc1)CCC2 9.02%, O=C(O)c1ccc(/C=C2\CCCc3c2nc2ccccc2c3C(=O)O)cc1 3.69%, CN(C)C(=O)CCc1ccc2c3c([nH]c2c1)[C@]1(C)[C@@H](C(=O)N2CCOCC2)C[C@H](CC(=O)NCc2cccc(C(F)(F)F)c2)C(=O)N1CC3 -2.92%, C/C(=N/NC(=O)c1cccc(Br)c1)C1CC2CCC1C2 (stereo unspecified) -6.86%, Cc1ccc(/C=C(/C#N)c2nc(CCN3C(=O)c4ccccc4C3=O)cs2)cc1 9.96%, CC(C(=O)NC1CCCC1)N1CCN(Cc2ccccc2)CC1 (stereo unspecified) 9.35%, CCN1CCN(C(C(=O)NC2CCCCC2)c2ccc(Cl)cc2)CC1 (stereo unspecified) 2.93%, CN1CCN(C(=O)NC2CCCCC2)CC1 13%, COc1ccc(N2CCN(C(C)C(=O)N3CC(C)OC(C)C3)CC2)cc1 (stereo unspecified) 26.9%, COc1ccc(N2CCN(C(C)C(=O)N3CCc4ccccc43)CC2)cc1 (stereo unspecified) 19.8%, CN1CCC(NC(=O)NC2CCCCC2)CC1 4.99%, CC(C(=O)NC(=O)NC1CCCCC1)N1CCN(c2ccccn2)CC1 (stereo unspecified) 4.4%, CC(C(=O)NC(=O)NC1CCCCC1)N1CCN(C(c2ccccc2)c2ccccc2)CC1 (stereo unspecified) 4.85%, C=CCN1C(=O)CS/C1=N\S(=O)(=O)c1ccc(Cl)cc1 -1.54%, CCOC(=O)c1c(C)n(C)c2ccc(OC)c([N+](=O)[O-])c12 8.57%, CCCOc1c(Br)cc(C(=O)NCC)cc1OC 13%, CSCCC(NS(=O)(=O)c1ccc2c(c1)oc(=O)n2C)C(=O)NCc1ccc(C)cc1 (stereo unspecified) 9.41%, CCCNC(=O)c1ccc(OC)cc1OC -1.98%, Cc1cccc(N=C2CCCC2C(=O)Nc2cccc(C)c2C)c1C (stereo unspecified) 5.77%, NC(=O)c1ccsc1NC(=O)COC(=O)c1cc(Cl)ccc1O 0.77%, CC(=O)NC(C(=O)c1ccccc1)N1CCCCC1 (stereo unspecified) 13.8%, Cc1ccc(/C=C2/NC(=O)[C@H](C)NC2=O)cc1 6.59%, CCN1C(=NCCOC)N[C@@H](CCc2ccccc2)[C@H](C(=O)OC)[C@H]1C 12.5%, C=C(C)CSc1nc2sc3c(c2c(=O)n1-c1ccccc1)CCN(C)C3 11.6%, O=C(NC1CCCCC1)N1CCN(c2ccc(Cl)cc2)CC1 6.94%, COc1cccc(N2CCN(C(=O)NC3CCCCC3)CC2)c1 2.77%, O=C(c1ccccc1Cc1ccccc1)N1CCN(S(=O)(=O)c2ccccc2Br)CC1 3.3%, COc1ccc(S(=O)(=O)N2CCN(C(=O)CCSc3ccccc3)CC2)cc1 7.76%, O=C(CNC(=O)c1ccccc1Br)N/N=C/c1ccco1 5.21%, O=C(c1ccc(S(=O)(=O)NCC2CCCO2)cc1)N1CCN(c2ccccc2F)CC1 (stereo unspecified) 5.89%, COc1ccc(S(=O)(=O)Cc2ccc(C(=O)N3CCN(c4ccc(Cl)cc4)CC3)o2)cc1 4.84%, COc1ccc(N2CCN(C(=O)c3ccc(CS(=O)Cc4ccc(Cl)cc4)o3)CC2)cc1 (stereo unspecified) 14%, C=CCN(Cc1ccc(Cl)s1)C(=O)c1cc(S(=O)(=O)N2CCOCC2)ccc1F 1.3%, COc1ccc(NC(=O)/C(=C\c2cc(OC)c(OC)cc2[N+](=O)[O-])NC(=O)c2ccccc2)cc1 9.89%, COc1cc(/C=C(/NC(=O)c2ccccc2)C(=O)Nc2ccccc2)c([N+](=O)[O-])cc1OC 4.35%, C=CCn1c(COc2ccccc2)nnc1SCC(=O)N/N=C/c1ccc(C)cc1 1.44%, C=CCn1c(CNc2ccccc2)nnc1SCC(=O)N/N=C/c1ccccc1O 3.95%, C=CCn1c(COc2ccccc2)nnc1SCC(=O)N/N=C/c1cc(Cl)ccc1O 11%, C=CCn1c(CNc2ccc(C)cc2)nnc1SCC(=O)N/N=C/c1ccc(O)cc1 30.4%, COc1c(N)c2c(c([N+](=O)[O-])c1OC)C(=O)OC2 -0.66%, C/C(=N\OCC(=O)Nn1c(=O)[nH]c2ccccc2c1=O)c1ccccc1 10.5%, Cc1cc(C)nc(NN=C(c2ccccc2)c2ccccc2)n1 7.14%, CC1=C(C(=O)Nc2ccccc2C(=O)NCCCOC(C)C)SCCO1 -0.28%, O=C(Nc1ccccc1)c1cccc(N2C(=O)C3C4C=CC(C4)C3C2=O)c1 (stereo unspecified) 8.69%, O=C(Nc1ccc(Br)cc1)c1cccc(N2C(=O)C3C4C=CC(C4)C3C2=O)c1 (stereo unspecified) 7.3%, CN1CCOCCOCCN(C)C1=O 8.52%, O=C(Cc1cccc2ccccc12)NC(=S)Nc1cccc(C(=O)O)c1 5.5%, COc1ccc(/C=N/NC(=O)C2C3CCCCC32)cc1OC (stereo unspecified) 10.4%, O=C(N/N=C/c1ccncc1)NC12CC3CC(CC(C3)C1)C2 10.9%, COc1ccc(/C=N/N=C2\CC3CCC2(C)C3(C)C)cc1O (stereo unspecified) 5.9%, COc1ccc(C=NNC(=O)NN=Cc2ccc(OC)c(OC)c2)cc1OC 3.42%, COc1cc(/C=N/NC(=O)NC23CC4CC(CC(C4)C2)C3)ccc1OCC(N)=O 7.72%, O=C(N/N=C/c1ccc(O)cc1O)NC12CC3CC(CC(C3)C1)C2 15%, COc1ccc(C=NNC(=S)NC23CC4CC(CC(C4)C2)C3)cc1OC 7.09%, COc1ccc(/C=C2/S/C(=N/N=C3\CC4CCC3(C)C4(C)C)NC2=O)cc1 (stereo unspecified) 7.33%
